Screens from PubChem.
Shown are actives, neighbours in structure and some others; about 1.8% of the full set was active somewhere.
CCHF vOTU inh-1 = CCHFV vOTU protease inhibition; 370,000 tested, 0.55% active; inhibition, % at 11.5 µM; Pep-AMC fluorescence
Y pestis TopoI = Y. pestis Topo-I inhibition via cleavage products. Y. pestis Topo-I cleavage product accumulation, plate reader. activity, % at 10 µM. 360,000 tested, 0.064% active. AID 504884; in the data active = activity above about 50%, passing the limit was not always enough
VHR inh abs = DUSP3 (human) phosphatase inhibition; P51452; inhibition, % at 13.3 µM; 290,000 tested, 0.52% active; recombinant VHR phosphatase, pNPP absorbance; in the data active = inhibition above about 50%
Target sequence (P51452 whole entry, looked up): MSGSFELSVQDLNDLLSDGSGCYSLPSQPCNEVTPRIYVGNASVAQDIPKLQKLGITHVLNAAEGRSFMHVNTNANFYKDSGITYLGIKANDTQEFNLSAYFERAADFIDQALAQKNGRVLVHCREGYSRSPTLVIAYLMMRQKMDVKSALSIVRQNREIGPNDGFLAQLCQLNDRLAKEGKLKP
PrPC TRFRET = reduces human prion protein on the cell surface; P04156; cell surface PrPC, TR-FRET read-out; inhibition, % at 13.8 µM; 370,000 tested, 0.43% active; AID 720596; in the data active = inhibition above about 24%
BH1578 lux ind = quorum light induction in luxS cqsA deficient V. cholerae; V. cholerae BH1578 lux reporter, luminescence, 6 h; activation, % at 18.7 µM; 350,000 tested, 0.16% active; AID 588436; in the data active = activation mostly above about 9.7%, no sharp cut-off
MazF activator = increases E. coli MazEF RNase cleavage of RNA. P0AE70. FAM/BHQ RNA-DNA oligo cleavage fluorescence, 5 h. activation, % at 20 µM. 350,000 tested, 0.32% active. AID 504720; in the data active = activation above about 50%
Target sequence (P0AE70 whole entry, looked up): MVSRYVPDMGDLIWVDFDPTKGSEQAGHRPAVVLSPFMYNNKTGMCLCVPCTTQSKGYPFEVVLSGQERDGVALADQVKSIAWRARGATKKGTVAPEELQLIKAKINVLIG
CCHF vOTU inh-2 = confirmation of CCHF virus vOTU protease inhibitors. 1,900 tested, 17% active. AID 686976. Recombinant CCHFV vOTU, Pep-AMC fluorescence. inhibition, % at 11.5 µM. shares compounds with CCHF vOTU inh-1
A number is an active result. Cut-off read from the data, not from the text of the source, unless noted: active = inhibition above about 30%; inactive = the rest.

`O=C(OCc1cn(Cc2ccccc2)nn1)N1CCOCC1` gave CCHF vOTU inh-1 inactive and PrPC TRFRET inactive.
Screening O=C(N/N=C\c1ccc([N+](=O)[O-])o1)c1cncc(Br)c1 returned CCHF vOTU inh-1 50, Y pestis TopoI inactive, VHR inh abs inactive, PrPC TRFRET inactive, BH1578 lux ind inactive, MazF activator inactive and CCHF vOTU inh-2 inactive.
O=C(NCC(c1ccco1)N1CCCC1)c1ccc(S(=O)(=O)Nc2ccc(F)cc2)cc1 (centres undefined) was read as CCHF vOTU inh-1 inactive, Y pestis TopoI inactive, PrPC TRFRET inactive, BH1578 lux ind inactive and MazF activator inactive.
Screening N#Cc1ccc(/C=C2\CC3(OC(=O)C4CCCC4)CCCN2C3)cc1 (centres undefined) returned CCHF vOTU inh-1 inactive and PrPC TRFRET inactive.
CCOC(=O)[C@H]1[C@H]2COc3ccc(Br)cc3[C@@H]2N2C(=O)CN(Cc3ccc(OC)cc3)C(=O)[C@@]12C was read as CCHF vOTU inh-1 inactive, Y pestis TopoI inactive, PrPC TRFRET inactive, BH1578 lux ind inactive and MazF activator inactive.
Screening OC[C@@H]1CN(CCN2CCOCC2)C[C@H](n2cnc3c(NC4CCC4)ncnc32)O1 returned CCHF vOTU inh-1 inactive, Y pestis TopoI inactive, PrPC TRFRET inactive and BH1578 lux ind inactive.
Screening CCCCOc1ccccc1C(=O)N(Cc1ccc(C)o1)C1CCS(=O)(=O)C1 (centres undefined) returned CCHF vOTU inh-1 inactive, Y pestis TopoI inactive, VHR inh abs inactive, PrPC TRFRET inactive, BH1578 lux ind inactive and MazF activator inactive.
For O=C(NC1CCCCC1)C(c1ccnc2ccccc12)n1c(=O)c(-c2ccco2)nc2ccccc21 (centres undefined) the results were CCHF vOTU inh-1 33, PrPC TRFRET inactive and CCHF vOTU inh-2 inactive.
CCOc1cc(/C=N/NC(=S)Nc2ccccc2C(F)(F)F)ccc1OCC(=O)N1CCOCC1 was read as CCHF vOTU inh-1 30, Y pestis TopoI inactive, VHR inh abs inactive, PrPC TRFRET inactive, BH1578 lux ind inactive, MazF activator inactive and CCHF vOTU inh-2 inactive.
Screening O=[N+]([O-])c1ccccc1-c1ccc(/C=N/n2cnnc2)o1 returned CCHF vOTU inh-1 inactive, Y pestis TopoI inactive, VHR inh abs inactive, PrPC TRFRET inactive, BH1578 lux ind inactive and MazF activator inactive.
For Cc1sc2nc(SCc3nnc(-c4cccs4)o3)n(C3CCCC3)c(=O)c2c1C the results were CCHF vOTU inh-1 31, Y pestis TopoI inactive, VHR inh abs inactive, PrPC TRFRET inactive, BH1578 lux ind inactive, MazF activator inactive and CCHF vOTU inh-2 inactive.
Screening O=S(=O)(NC1c2cccc3cccc(c23)C1N1CCNCC1)c1ccccc1 (centres undefined) returned CCHF vOTU inh-1 inactive, Y pestis TopoI inactive, VHR inh abs inactive, PrPC TRFRET inactive, BH1578 lux ind inactive and MazF activator inactive.
COc1ccc(Nc2ncnc3c2oc2ccccc23)cc1 was read as CCHF vOTU inh-1 33, Y pestis TopoI inactive, VHR inh abs inactive, PrPC TRFRET inactive, BH1578 lux ind inactive, MazF activator inactive and CCHF vOTU inh-2 inactive.
For N#Cc1c(-c2ccccc2)nc(SCc2cccc(Cl)c2)[nH]c1=O the results were CCHF vOTU inh-1 32, Y pestis TopoI inactive, VHR inh abs inactive, PrPC TRFRET inactive, BH1578 lux ind inactive, MazF activator inactive and CCHF vOTU inh-2 inactive.
Screening CCOC(=O)C1(Cc2cccc(Cl)c2)CCCN(C(=O)c2ccc(COC)s2)C1 (centres undefined) returned CCHF vOTU inh-1 31, Y pestis TopoI inactive, VHR inh abs inactive, PrPC TRFRET inactive, BH1578 lux ind inactive, MazF activator inactive and CCHF vOTU inh-2 inactive.
CC(=O)C(C(C)=O)C1(O)C(=O)c2ccccc2C1=O was read as CCHF vOTU inh-1 101, Y pestis TopoI inactive, VHR inh abs inactive, PrPC TRFRET inactive, BH1578 lux ind inactive, MazF activator inactive and CCHF vOTU inh-2 inactive.
For Cc1nccn1CCCN1C(=O)CNC1=S the results were CCHF vOTU inh-1 inactive, Y pestis TopoI inactive, VHR inh abs inactive, PrPC TRFRET inactive, BH1578 lux ind inactive and MazF activator inactive.
